Test results as given in PubChem BioAssay (Tox21).
Values without a mark were called inactive. Results filed as inconclusive are left out. Where a call stands in place of a potency, no number is given. Activity calls are given as the source filed them. Unless noted, calls follow the shape of the full dose curve.

Key:
[1] = qHTS assay to identify small molecule antagonists of the sonic hedgehog signaling (Shh) pathway (AID 1259369); also: nearly all actives have a fitted effect of over 45% in size
In short: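 Luminescence readout: firefly Luc under Gli1 response element in 3T3Gli1-Luc cells (NIH/3T3 clone). Antagonist mode, stimulation by conditioned medium; compound exposure 24hr at 37 C, 5% CO2.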

[2] = target: Estrogen receptor beta (Homo sapiens) (UniProt Q92731); assay: qHTS assay to identify small molecule agonists of the estrogen receptor beta (ER-beta) signaling pathway (AID 1259377; active = well fitted activation curve with a large enough effect in the signal ratio in the repeat runs, not every such curve was filed as active; the % refers to the signal ratio)
Estrogen receptor beta (Homo sapiens), sequence (Q92731 whole entry, looked up): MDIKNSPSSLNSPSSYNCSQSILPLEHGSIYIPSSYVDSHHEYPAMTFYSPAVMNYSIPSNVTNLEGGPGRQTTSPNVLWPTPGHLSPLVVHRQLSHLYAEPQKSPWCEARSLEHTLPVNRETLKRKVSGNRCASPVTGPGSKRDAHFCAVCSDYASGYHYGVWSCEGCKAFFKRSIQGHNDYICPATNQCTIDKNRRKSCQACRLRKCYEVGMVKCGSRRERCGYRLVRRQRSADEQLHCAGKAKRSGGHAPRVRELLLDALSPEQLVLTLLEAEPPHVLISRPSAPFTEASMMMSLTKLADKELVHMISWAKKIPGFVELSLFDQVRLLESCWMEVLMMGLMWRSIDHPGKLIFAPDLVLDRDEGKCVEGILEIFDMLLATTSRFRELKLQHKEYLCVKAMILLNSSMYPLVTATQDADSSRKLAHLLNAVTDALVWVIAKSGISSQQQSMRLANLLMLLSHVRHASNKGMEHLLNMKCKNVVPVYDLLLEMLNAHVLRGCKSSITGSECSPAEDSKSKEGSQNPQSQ
In short: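 Read-out: beta-lactamase FRET fluorescence. Cell line: ER-beta-UAS-bla HEK293T in 2% charcoal-stripped FBS. Exposure: 16 hr at 37C. Substrate step: 2 h at room temperature.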

[3] = qHTS assay to identify small molecule agonists of the estrogen receptor beta (ER-beta) signaling pathway - cell viability counter screen (AID 1259380; active = well fitted curve in the direction sought with a large enough effect in the repeat runs; an effect the other way counts as inactive or inconclusive; also: nearly all actives have a fitted effect of over 30% in size; also: potency is read from the fitted curve at half-maximal effect)
In short: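 Luminescence read-out (CellTiter-Glo, 30 min, room temp) taken in the same wells as the beta-lactamase reporter assay; ER-beta-UAS-bla HEK293T cells exposed to DMSO-dissolved compounds for 16 hr at 37C in 2% charcoal-stripped FBS medium.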

[4] = qHTS assay to identify small molecule antagonists of the estrogen receptor beta (ER-beta) signaling pathway - cell viability counter screen (AID 1259382; active = well fitted curve in the direction sought with a large enough effect in the repeat runs; an effect the other way counts as inactive or inconclusive; also: series mostly up to about 92 µM; nearly all actives have a fitted effect of over 55% in size)
In short: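 Luminescent ATP read-out (CellTiter-Glo, 30 min, RT) taken in the same wells as the bla reporter assay. HEK293T ER-beta-UAS-bla cells in 2% charcoal-stripped FBS were exposed to compounds with 1nM E2 for 16 hr at 37C.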

[5] = target: Estrogen receptor (Homo sapiens) (UniProt P03372); assay: qHTS assay to identify small molecule agonists of the estrogen receptor alpha (ER-alpha) signaling pathway in the presence of an antagonist (AID 1259383); also: nearly all actives have a fitted effect of over 15% in size; also: potency is read from the fitted curve at half-maximal effect; as to activation: top concentration of the series differs between compounds
Estrogen receptor (Homo sapiens), sequence (P03372 whole entry, looked up): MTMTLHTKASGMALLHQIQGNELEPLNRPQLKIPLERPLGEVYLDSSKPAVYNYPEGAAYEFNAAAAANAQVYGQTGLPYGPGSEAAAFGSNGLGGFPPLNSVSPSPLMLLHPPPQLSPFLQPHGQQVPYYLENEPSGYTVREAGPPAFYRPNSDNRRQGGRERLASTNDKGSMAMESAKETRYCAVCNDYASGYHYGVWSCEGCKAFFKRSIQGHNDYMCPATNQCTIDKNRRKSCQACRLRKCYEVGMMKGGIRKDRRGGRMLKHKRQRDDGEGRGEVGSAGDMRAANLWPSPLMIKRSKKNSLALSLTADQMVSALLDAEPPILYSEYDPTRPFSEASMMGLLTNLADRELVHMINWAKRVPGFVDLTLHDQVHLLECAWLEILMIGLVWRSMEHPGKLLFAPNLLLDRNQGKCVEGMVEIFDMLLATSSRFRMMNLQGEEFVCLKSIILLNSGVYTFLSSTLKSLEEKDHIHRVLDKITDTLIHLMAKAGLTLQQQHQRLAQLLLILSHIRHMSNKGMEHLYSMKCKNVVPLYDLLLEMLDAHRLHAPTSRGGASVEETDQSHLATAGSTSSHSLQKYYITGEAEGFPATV
In short: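 Luciferase luminescence (ONE-Glo, 30min at room temperature) measured in VM7Luc4E2 cells after 22hr compound exposure at 15 concentrations, with 10.0nM ICI-182,780 final present; cells express endogenous ER-alpha and carry four EREs upstream of luciferase.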

[6] = qHTS assay to identify small molecule agonists or antagonists of the thyroid stimulating hormone receptor (TSHR) signaling pathway - wild type cell line counter screen (AID 1259384)
In short: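 Wild-type Hek293 cells, 800/well, 18 h at 37C, then compound with Ro20-1724 for 30 min RT. cAMP by HTRF (cAMP-d2/anti-cAMP cryptate), 1 h RT, fluorescence read. 15 concentrations, triplicates.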

[7] = qHTS assay to identify small molecule agonists of the sonic hedgehog signaling (Shh) pathway (AID 1259368);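 also: NIH/3T3-derived 3T3Gli1-Luc cells carrying a stable Gli1-driven firefly luciferase reporter; series mostly up to about 92 µM; nearly all actives have a fitted effect of over 15% in size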
In short: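 Read-out: firefly luciferase luminescence from a Gli1 response element reporter stably integrated in NIH/3T3-derived 3T3Gli1-Luc cells, measured 30 min at room temperature after reagent addition. Compound exposure lasted 24 hr at 37 C, 5% CO2.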

[8] = qHTS assay to identify small molecule agonists of the androgen receptor (AR) signaling pathway in the presence of an antagonist - cell viability counter screen (AID 1259379; active = well fitted curve in the direction sought with a large enough effect in the repeat runs; an effect the other way counts as inactive or inconclusive; also: nearly all actives have a fitted effect of over 25% in size; also: potency is read from the fitted curve at half-maximal effect;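 as to activity change, negative = cytotoxicity: MDA-kb2 human breast cancer cells carrying an MMTV luciferase reporter; series mostly up to about 92 µM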)
In short: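 Viability counter screen: CellTiter-Fluor fluorescence, measured in the same wells as the luciferase read-out. MDA-kb2 cells, 3,000/well, with nilutamide at 3.0uM final and compounds at 15 concentrations, 16 hr at 37C, 0% CO2.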

[9] = target: Androgen receptor (Homo sapiens) (UniProt P10275); assay: qHTS assay to identify small molecule agonists of the androgen receptor (AR) signaling pathway in the presence of an antagonist (AID 1259381); also: nearly all actives have a fitted effect of over 15% in size
Androgen receptor (Homo sapiens), sequence (P10275 whole entry, looked up): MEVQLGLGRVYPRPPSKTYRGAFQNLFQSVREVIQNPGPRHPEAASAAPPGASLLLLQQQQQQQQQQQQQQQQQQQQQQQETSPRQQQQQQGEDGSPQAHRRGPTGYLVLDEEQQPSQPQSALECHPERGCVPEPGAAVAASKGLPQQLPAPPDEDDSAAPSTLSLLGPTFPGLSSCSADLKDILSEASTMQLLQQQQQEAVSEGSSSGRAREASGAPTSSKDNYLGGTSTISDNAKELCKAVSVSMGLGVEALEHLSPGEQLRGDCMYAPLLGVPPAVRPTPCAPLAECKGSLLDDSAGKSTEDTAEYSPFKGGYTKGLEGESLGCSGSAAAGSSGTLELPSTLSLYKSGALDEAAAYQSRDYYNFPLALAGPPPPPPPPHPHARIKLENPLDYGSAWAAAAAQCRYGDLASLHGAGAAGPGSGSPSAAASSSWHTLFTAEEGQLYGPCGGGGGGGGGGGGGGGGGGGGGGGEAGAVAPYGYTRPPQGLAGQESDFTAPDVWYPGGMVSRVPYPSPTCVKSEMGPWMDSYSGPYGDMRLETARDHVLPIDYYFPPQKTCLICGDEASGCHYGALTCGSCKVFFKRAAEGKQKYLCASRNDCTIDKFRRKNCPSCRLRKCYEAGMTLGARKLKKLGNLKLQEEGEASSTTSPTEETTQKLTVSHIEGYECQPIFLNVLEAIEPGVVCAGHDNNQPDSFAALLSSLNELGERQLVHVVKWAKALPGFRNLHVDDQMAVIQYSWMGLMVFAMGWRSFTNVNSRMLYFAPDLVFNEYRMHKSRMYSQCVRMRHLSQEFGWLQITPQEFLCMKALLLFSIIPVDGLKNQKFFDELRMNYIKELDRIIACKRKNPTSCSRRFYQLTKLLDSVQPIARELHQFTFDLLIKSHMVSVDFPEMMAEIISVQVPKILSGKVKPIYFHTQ
In short: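 Luciferase read-out (ONE-Glo, 30min room temperature) in MDA-kb2 MMTV-reporter cells; agonist mode run in presence of AR antagonist nilutamide, 3.0uM final. Compounds tested as 15-point series, 16hr exposure at 37C, 0% CO2.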

[10] = target: Estrogen receptor beta (Homo sapiens) (UniProt Q92731); assay: qHTS assay to identify small molecule antagonists of the estrogen receptor beta (ER-beta) signaling pathway (AID 1259378; active = well fitted inhibition curve with a large enough effect in the signal ratio in the repeat runs, not every such curve was filed as active; the % refers to the signal ratio)
In short: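 ER-beta-UAS-bla HEK293T cells in 2% charcoal-stripped FBS medium treated with compound plus 1nM final 17-beta-estradiol for 16 hr at 37C. Beta-lactamase reporter read by FRET substrate fluorescence after 2 hours at room temperature.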

[O-][N+](=Nc1ccccc1)c1ccccc1
Potency [1]: inactive | outcome [2]: inactive | Potency [3]: inactive | Potency [4]: inactive | Potency [5]: inactive | outcome [6]: inactive

O=C(O)Cc1cc(I)c(Oc2cc(I)c(O)c(I)c2)c(I)c1
Potency [7]: inactive | outcome [2]: inactive | Potency [8]: inactive | Potency [5]: inactive

CN(C)CCn1nnnc1SCC1=C(C(=O)O)N2C(=O)[C@@H](NC(=O)Cc3csc(N)n3)[C@H]2SC1
Potency [7]: inactive | Potency [8]: inactive | Potency [3]: inactive | Potency [9]: inactive | Potency [4]: inactive | outcome [6]: inactive

Nc1ncnc2c1ncn2Cc1c(F)cccc1Cl
Potency [7]: inactive | Potency [8]: inactive | Potency [4]: inactive | Potency [5]: inactive | outcome [6]: inactive

Cc1ccc(N)cc1[N+](=O)[O-]
Potency [7]: inactive | Potency [8]: inactive | Potency [9]: inactive | Potency [4]: inactive | outcome [6]: inactive

Nc1ccn(C2CO[C@H](CO)O2)c(=O)n1 (some centres undefined)
Potency [7]: inactive | outcome [2]: inactive | Potency [8]: inactive | Potency [3]: inactive | Potency [4]: inactive | Potency [5]: inactive | outcome [6]: inactive

CN(C)CCOC(c1ccc(Cl)cc1)c1ccccn1 (centres undefined)
Potency [7]: inactive | Potency [8]: inactive | Potency [3]: inactive | Potency [4]: inactive | Potency [5]: inactive | outcome [6]: inactive

O=[N+]([O-])c1ccc(CCO)cc1
Potency [7]: inactive | Potency [8]: inactive | Potency [3]: inactive | Potency [4]: inactive | Potency [5]: inactive

NC(CS)C(=O)O (centres undefined)
Potency [7]: inactive | Potency [8]: inactive | Potency [3]: inactive | outcome [6]: inactive

CN(C)C(=O)C(CCN1CCC(O)(c2ccc(Cl)cc2)CC1)(c1ccccc1)c1ccccc1
Potency [7]: inactive | outcome [2]: inactive | Potency [8]: 29.8 µM (active) | Potency [3]: 26.6 µM (active) | Potency [5]: inactive

CCn1cc(C(=O)O)c(=O)c2cc(F)c(N3CCN(C)CC3)cc21
activity change [7]: -0.335% [at 18.9 µM, active compounds read high] | activation [2]: 2.22% [at 19 µM] | activity change, negative = cytotoxicity [8]: 3.8% [at 19 µM] | activity change, negative = cytotoxicity [3]: 5.67% [at 19 µM] | activity change, negative = cytotoxicity [4]: 0.879% [at 19 µM] | cAMP activity change [6]: -4.11% [at 18.9 µM]

CCOC(=O)Nc1ccc2c(c1)N(C(=O)CCN1CCOCC1)c1ccccc1S2
Potency [7]: inactive | outcome [2]: inactive | Potency [10]: inactive | Potency [8]: inactive | Potency [3]: inactive | Potency [9]: inactive | Potency [4]: inactive | outcome [6]: inactive

C=C(C)[C@H]1CC=C(C)CC1
Potency [7]: inactive | Potency [8]: inactive | Potency [3]: inactive

C(=C(c1ccccc1)c1ccccc1)c1ccccc1
Potency [7]: inactive | outcome [2]: inactive | Potency [8]: inactive

CO
Potency [7]: inactive | Potency [1]: inactive | Potency [4]: inactive | outcome [6]: inactive

C1COCCO1
Potency [7]: inactive | Potency [1]: inactive | Potency [9]: inactive | Potency [4]: inactive | Potency [5]: inactive

OCC(O)[C@@H](O)[C@H](O)[C@H](O)CO[C@H]1O[C@H](CO)[C@@H](O)[C@H](O)[C@H]1O (some centres undefined)
Potency [7]: inactive | outcome [2]: inactive | Potency [10]: inactive | Potency [8]: inactive | Potency [4]: inactive | outcome [6]: inactive

CCCCCCCCCCCCI
Potency [7]: inactive | Potency [4]: inactive | outcome [6]: inactive

CC(C)CCOC(=O)CC(C)C
Potency [7]: inactive | Potency [1]: inactive | Potency [4]: inactive | Potency [5]: inactive

CC(CCO)CCCC(C)(C)O (centres undefined)
Potency [7]: inactive | outcome [2]: inactive | Potency [8]: inactive | Potency [3]: inactive | Potency [4]: inactive

CC(=O)c1ccc(C)cc1
Potency [7]: inactive | Potency [8]: inactive | Potency [3]: inactive | Potency [4]: inactive | Potency [5]: inactive | outcome [6]: inactive

CCn1c(=O)c2c(nc(/C=C/c3ccc(OC)c(OC)c3)n2C)n(CC)c1=O
Potency [7]: inactive | Potency [8]: inactive | outcome [6]: inactive

CCOC(=O)Cn1c(=O)sc2cccc(Cl)c21
Potency [7]: inactive | outcome [2]: inactive | Potency [10]: inactive | Potency [8]: inactive | Potency [4]: inactive | outcome [6]: inactive

CC(C)(O)C(=O)c1ccc(OCCO)cc1
Potency [7]: inactive | outcome [2]: inactive | Potency [10]: inactive | Potency [8]: inactive | Potency [3]: inactive | Potency [4]: inactive | Potency [5]: inactive

Oc1ccc2c(c1)OC[C@@H](N1CCC(O)(c3ccc(F)cc3)CC1)[C@H]2O
outcome [2]: inactive | Potency [10]: inactive | Potency [8]: inactive | Potency [3]: inactive | Potency [4]: inactive | Potency [5]: 0.668 µM (active) | outcome [6]: inactive

C#CC(O)C(CC)CCCC (centres undefined)
Potency [7]: inactive | outcome [2]: inactive | Potency [10]: inactive | Potency [3]: inactive | Potency [9]: inactive | Potency [4]: inactive | outcome [6]: inactive

CCCCCCCCC=O
Potency [7]: inactive | outcome [2]: inactive | Potency [8]: inactive | Potency [3]: inactive | Potency [4]: inactive | outcome [6]: inactive

C=CCOc1nc(OCC=C)nc(OCC=C)n1
Potency [7]: inactive | outcome [2]: inactive | Potency [8]: inactive | Potency [3]: inactive | outcome [6]: inactive

Cc1nc(-c2ccc(OCC(C)C)c(C#N)c2)sc1C(=O)O
Potency [1]: inactive | Potency [8]: inactive | Potency [9]: inactive | Potency [4]: inactive | Potency [5]: inactive | outcome [6]: inactive

CC/C=C\C#N
Potency [7]: inactive | outcome [2]: inactive | Potency [10]: inactive | Potency [8]: inactive | Potency [3]: inactive | Potency [5]: inactive | outcome [6]: inactive

O=S(=O)(c1cccc2cnccc12)N1CCCNCC1
Potency [7]: inactive | outcome [2]: inactive | Potency [10]: inactive | Potency [8]: inactive | Potency [4]: inactive | Potency [5]: inactive | outcome [6]: inactive

NC(=O)c1ncn([C@@H]2O[C@H](CO)[C@@H](O)[C@H]2O)c1O
Potency [7]: inactive | outcome [2]: inactive | Potency [8]: inactive | Potency [3]: inactive | Potency [4]: inactive | outcome [6]: inactive

COC(=O)C1=C(C)NC(C)=C(C(=O)OCC(C)=O)C1c1ccccc1[N+](=O)[O-] (centres undefined)
Potency [7]: inactive | Potency [8]: inactive | Potency [3]: inactive | Potency [4]: inactive | Potency [5]: inactive | outcome [6]: inactive

c1ccc(SCCSc2ccccc2)cc1
Potency [1]: inactive | outcome [2]: inactive | Potency [9]: inactive | Potency [4]: inactive | outcome [6]: inactive
